Format in all cases: functional
Experiment [1] concerns Plasmodium falciparum. Kind of experiment: GSK_TCMDC: Inhibition of Plasmodium falciparum 3D7 in whole red blood cells, using parasite LDH activity as an index of growth. Test compounds present at 2uM.
In experiment [2] the test system is Plasmodium falciparum. Kind of experiment: GSK_TCMDC: Inhibition of Plasmodium falciparum Dd2 in whole red blood cells, using parasite LDH activity as an index of growth. Test compounds present at 2uM.
Another experiment deals with HepG2. Kind of experiment: GSK_TCMDC: Percent inhibition of human HepG2 cell line. Test compounds present at 10uM.

Molecules are shown by their SMILES.

As usually defined, the Inhibition is the drop in the measured response relative to a control, in per cent. A low value points to a response near the control. For the compound `Cc1cc(NCCCCCCCCNc2cc(C)nc3ccccc23)c2ccccc2n1.Cl`, the Inhibition is 100% in the experiment with Plasmodium falciparum [1], 0% in the experiment with Plasmodium falciparum [2] and 59% in the experiment on HepG2.
The matching figures for `Cl.NCc1ccc(Nc2nccc(Nc3ccc(-c4ccccc4)cc3)n2)cc1`: 100%, 98% and 47%.
In the case of `COc1ccc(C(=O)N2CCc3cc4nccc(N5CCN6CCC[C@H]6C5)c4cc32)cc1`, the Inhibition was 98% in the experiment on Plasmodium falciparum [1], 50% in the experiment on Plasmodium falciparum [2] and 1% in the experiment with HepG2.
For `CCc1ccc(NC(=O)c2ccc(CN3CCCN(CCC(C)C)CC3)cc2)cc1.O=C(O)C(F)(F)F`, in that order: 96%, 25% and 48%.
The matching figures for `CN(C(=O)Cc1ccc(Cl)c(Cl)c1)C1CCN(CCCCCNC(=O)/C=C/c2ccc(Cl)c(Cl)c2)CC1`: 84%, 13% and 87%.
Take `Cc1cc(C)c(C(=O)Nc2n[nH]c3nnc(-c4cccc(F)c4F)cc23)c(C)c1`: the Inhibition amounted to 90% in the experiment with Plasmodium falciparum [1], 0% in the experiment with Plasmodium falciparum [2] and 0% in the experiment on HepG2.
In the case of `COc1cc(NC(=O)c2sc(-c3ccc(Cl)cc3)cc2NC(=O)N2CCCC2)ccc1OCCN1CCCC1`, the Inhibition in the experiment on Plasmodium falciparum [1] is recorded as 100%; in the experiment on Plasmodium falciparum [2], 61%; with HepG2, 22%.
For `O=C(NCC1CCN(C/C=C/c2ccccc2)CC1)Nc1ccc(Oc2ccccc2)cc1`, in that order: 83%, 11% and 40%.
The matching figures for `CCc1cn2c3c(cc(C(=O)N[C@@H](Cc4ccccc4)[C@H](O)CNCc4ccc(C)cc4)cc13)N(C)S(=O)(=O)CC2.O=CO`: 99%, 98% and 0%.
The matching figures for `O=C(O)C(F)(F)F.c1ccc2[nH]c(-c3ccc(-c4ccc(CNCCc5ccncc5)cc4)s3)nc2c1`: 100%, 98% and 28%.
As to `CCCCCN1CCC(NS(=O)(=O)c2cccc(C(=O)Nc3cccc(C(F)(F)F)c3)c2)C1.O=C(O)C(F)(F)F` (stereo unspecified), the Inhibition was 86% in the experiment on Plasmodium falciparum [1], 17% in the experiment with Plasmodium falciparum [2] and 25% in the experiment on HepG2.
Turning to `CCc1cn2c3c(cc(C(=O)N[C@@H](Cc4cc(F)cc(F)c4)[C@H](O)CNC4CCOCC4)cc13)N(C)S(=O)(=O)CC2.O=CO`, the Inhibition worked out at 98% in the experiment on Plasmodium falciparum [1], 98% in the experiment on Plasmodium falciparum [2] and 1% with HepG2.
Take `COc1ccc(-n2nc(C(=O)NCCC3=CCCCC3)c3ccccc3c2=O)cc1`: the Inhibition was found to be 94% in the experiment with Plasmodium falciparum [1], 59% with Plasmodium falciparum [2] and 0% in the experiment on HepG2.
For `COc1cc2c(cc1C=CC(=O)N1CCN(Cc3nc(O)c4c(C)c(C)sc4n3)CC1)OC(C)C2` (stereo unspecified), in that order: 82%, 87% and 0%.
For `c1ccc2c3c(ccc2c1)Sc1c(ccc2ccccc12)N3`, in that order: 92%, 31% and 0%.
For `O=C1SC(=Cc2ccc(O)c(O)c2)C(=O)N1c1ccccc1`, in that order: 91%, 17% and 12%.
Regarding `CN1CCC(NCc2cccc(-c3ccc(S(=O)(=O)NCCc4ccccn4)cc3)c2)CC1.O=C(O)C(F)(F)F`, the Inhibition in the experiment with Plasmodium falciparum [1] was found to be 95%; in the experiment on Plasmodium falciparum [2], 1%; in the experiment on HepG2, 10%.
For `C=CCOc1ccc(C(=O)Nc2nonc2-c2ccc(OC)c(OC)c2)cc1`, in that order: 100%, 91% and 2%.
The matching figures for `Cc1[nH]c(C)c(-c2ccc(OCc3cc(C(F)(F)F)cc(C(F)(F)F)c3)nc2)c(=O)c1Cl`: 98%, 96% and 19%.
For `CCc1ccccc1N1CCN(CCCC(=O)c2ccc(NC(=O)c3ccc(Cl)cc3)cc2)CC1`, in that order: 90%, 4% and 17%.
As for `CN1CCN(c2ccc(Nc3c(C(N)=O)cnc4cc(-c5ccoc5)ccc34)cc2C(F)(F)F)CC1.Cl`, the Inhibition with Plasmodium falciparum [1] was determined as 100%; in the experiment with Plasmodium falciparum [2], 97%; in the experiment on HepG2, 13%.
For `CCC(CC)(CCC#N)CN(C[C@@H](O)[C@H](Cc1ccccc1)NC(=O)OC(C)(C)C)S(=O)(=O)c1ccc(OC)cc1`, in that order: 82%, 66% and 0%.
The matching figures for `COc1ccc2nccc([C@@H](O)CN3CCC(NCc4[nH]c5ccccc5c4F)CC3)c2c1.O=C(O)C(=O)O`: 100%, 61% and 19%.
The matching figures for `CC(CN1CCN(C)CC1)C(=O)Nc1ccc(-c2ccc(-c3nc4ccccc4[nH]3)s2)cc1` (stereo unspecified): 100%, 79% and 5%.
As to `Cl.N#Cc1ccc2c(c1)CCN(CCC1CCC(NC(=O)Nc3ccncc3)CC1)C2` (stereo unspecified), the Inhibition is on record as 85% in the experiment with Plasmodium falciparum [1], 3% in the experiment on Plasmodium falciparum [2] and 6% in the experiment on HepG2.
On to `O=C(Cn1c(CCc2cccc(F)c2F)nc(=O)c2ccccc21)N(CCN1CCCCC1)Cc1ccc(-c2ccc(C(F)(F)F)cc2)cc1.O=C(O)C(O)C(O)C(=O)O`, for which the Inhibition in the experiment with Plasmodium falciparum [1] was 100%; in the experiment with Plasmodium falciparum [2] it was 89%; in the experiment on HepG2, 32%.
The matching figures for `CC(C)C[C@@H](NC(=O)NC1CCC(CCN2C3CCC2CC(OC(=O)C(CO)c2ccccc2)C3)CC1)C(O)(c1ccccc1)c1ccccc1` (stereo partly specified): 95%, 71% and 21%.
